This passage reports Potency and outcome results from PubChem BioAssay (Tox21).

Assay [1] is described as follows: A CellTox Green Cytotoxicity Assay to monitor cytotoxicity in HEK293 cells - 32 hour (AID 1224881). Further: nearly all actives have a fitted effect of over 40% in size. In outline: (§1)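 Dead-cell fluorescence measured kinetically: asymmetric cyanine dye, HEK293, 600 cells/well, 5 h settle, 23 nL cpd/DMSO, 37 C, reads 0–40 h every 8 h.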
A short description of assay [2]: A CellTox Green Cytotoxicity Assay to monitor cytotoxicity in HepG2 cells - 0 hour (AID 1224882). Further: nearly all actives have a fitted effect of over 35% in size. An outline of the steps:
(§2)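 First, HepG2 cells (600/well) mixed with reagent were plated; second, after 5 h at 37 C they received compounds via pintool; third, fluorescence was measured at 0 h through 40 h at 8 h intervals.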

Assay [3] in a line: A CellTox Green Cytotoxicity Assay to monitor cytotoxicity in HepG2 cells - 32 hour (AID 1224883). Further: nearly all actives have a fitted effect of over 50% in size. Further: potency means the concentration at half of the fitted maximal effect. An outline of the steps:
as §2

A short description of assay [4]: qHTS RealTime-Glo MT Cell Viability Assay in HepG2 cells - 16 hour (AID 1224885). Further: nearly all actives have a fitted effect of over 50% in size. In outline: (§3)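 Viability was tracked continuously by NanoLuc luminescence from prosubstrate reduced by living HepG2 cells, at successive time points over 40 h of compound exposure. Cells with reagent were preincubated 5 h at 37 °C before compound addition.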
Background: In qHTS, concentration-response curves come from the screen itself.

A short description of assay [5]: qHTS RealTime-Glo MT Cell Viability Assay in HEK293 cells - 24 hour (AID 1224886). Further: top concentration of the series differs between compounds; nearly all actives have a fitted effect of over 50% in size. In outline:
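Viability tracked continuously by luminescence as live cells reduce a prosubstrate for NanoLuc; HEK293 cells preincubated 5 h, compound-treated at 37 C, and read at 0, 8, 16, 24, 32 and 40 h.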

A short description of assay [6]: qHTS RealTime-Glo MT Cell Viability Assay in HEK293 cells - 8 hour (AID 1224887). Further: top concentration of the series differs between compounds; nearly all actives have a fitted effect of over 50% in size. An outline of the steps: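 600 HEK293 cells per well, dispensed already mixed with RealTime-Glo MT reagents. Compound dosing came 5 h later. The same wells were read for luminescence at 0, 8, 16, 24, 32 and 40 h of exposure at 37 C.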
Assay [7] can be described thus: qHTS RealTime-Glo MT Cell Viability Assay in HepG2 cells - 0 hour (AID 1224889). Further: nearly all actives have a fitted effect of over 50% in size. In outline: as §3
Assay [8] is described as follows: A CellTox Green Cytotoxicity Assay to monitor cytotoxicity in HepG2 cells - 8 hour (AID 1224890). Further: nearly all actives have a fitted effect of over 45% in size. In outline: as §2
The nature of assay [9]: qHTS assay to identify small molecule antagonists of the estrogen receptor alpha (ER-alpha) signaling pathway using the BG1 cell line in the presence of 0.1 nM 17-beta-estradiol - cell viability counter screen (AID 1259241). Further: nearly all actives have a fitted effect of over 40% in size. In outline: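 VM7Luc4E2, 4,000 cells/well, phenol red-free medium + 10% charcoal-stripped FBS; 24 hr plating; cpd + 0.1 nM E2 final, 22 hr 37C/5% CO2; CellTiter-Fluor 30 min, fluorescence.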

Assay [10] can be described thus: qHTS assay to identify small molecule antagonists of the androgen receptor (AR) signaling pathway using the MDA cell line in the presence of 0.5 nM R1881 - cell viability counter screen (AID 1259242). Further: nearly all actives have a fitted effect of over 45% in size. An outline of the steps:
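qHTS format. MDA-kb2 (MMTV-luc, AR/GR responsive) + cpd + 0.5 nM R1881 final, 16 hr 37C/0% CO2 → CellTiter-Fluor 30 min → fluorescence intensity.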

The target in assay [11] is Estrogen receptor (Homo sapiens) (UniProt P03372). The assay is described as follows: qHTS assay to identify small molecule antagonists of the estrogen receptor alpha (ER-alpha) signaling pathway using the BG1 cell line in the presence of 0.1 nM 17-beta-estradiol (AID 1259244). Further: nearly all actives have a fitted effect of over 50% in size. An outline of the steps:
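Reporter is a stably transfected luciferase under four estrogen responsive elements in VM7Luc4E2 cells expressing native full-length ER-alpha; inhibition of 0.1 nM (final) 17beta-estradiol-driven signal over 22 h is read by luminescence.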

Assay [12] can be described thus: qHTS assay to identify small molecule phospholipidosis (PLD) inducers (AID 1259344; active means well fitted curve in the direction sought with a large enough effect; an effect the other way counts as inactive or inconclusive). An outline of the steps:
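Read-out is LipidTOX Red fluorescence (ex 595/em 615) imaged in HepG2 cells after 24 h compound exposure at 37 C, with Hoechst nuclear counterstain (ex 352/em 461) allowing per-cell normalisation.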

Assay [13] can be described thus: qHTS assay to identify small molecule HDAC inhibitors - cell viability counter screen (AID 1259365). In outline:
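Luminescence from CellTiter-Glo, developed 30min at room temperature, reports viability of wild-type HCT-116 cells treated 2hr with compounds at 37 C and 5% CO2 after overnight plating.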

The nature of assay [14]: qHTS assay to identify small molecule agonists of the sonic hedgehog signaling (Shh) pathway - cell viability counter screen (AID 1259366). Further: nearly all actives have a fitted effect of over 50% in size. An outline of the steps: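 Cytotoxicity counter screen run in the same wells as the Shh reporter assay. NIH/3T3 cells carrying a Gli1 response element–driven luciferase were treated with DMSO-dissolved compounds for 24hr, and live-cell protease activity was measured with CellTiter-Fluor.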

Assay [15] is described as follows: qHTS assay to identify small molecule antagonists of the sonic hedgehog signaling (Shh) pathway - cell viability counter screen (AID 1259367). Further: nearly all actives have a fitted effect of over 55% in size. In outline:
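Fluorescence read-out (CellTiter-Fluor, 1 hr at 37C) taken after 23 hr compound treatment of 3T3 Gli1-Luc cells stimulated with conditioned medium. Cells were seeded at 2,000 per well and pre-incubated 4 hr.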

Assay [16] in a line: qHTS assay to identify small molecule agonists of the sonic hedgehog signaling (Shh) pathway (AID 1259368; calls by dose curve;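 further: NIH/3T3-derived 3T3Gli1-Luc cells carrying a stable Gli1-driven firefly luciferase reporter; series mostly up to about 92 µM; nearly all actives have a fitted effect of over 15% in size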). An outline of the steps: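 Quantitative high-throughput format using a Gli1-driven firefly luciferase reporter line derived from NIH/3T3 cells. After a 24 hr compound treatment at 37 C and 5% CO2, luminescence reported Gli1 response element activity.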
A short description of assay [17]: A CellTox Green Cytotoxicity Assay to monitor cytotoxicity in HEK293 cells - 16 hour (AID 1224888). Further: nearly all actives have a fitted effect of over 35% in size. In outline:
as §1

A short description of assay [18]: qHTS assay to identify small molecule HDAC inhibitors (AID 1259364).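 Further: wild-type HCT-116 cells with endogenous class I/II HDAC activity; top concentration of the series differs between compounds; nearly all actives have a fitted effect of over 45% in size.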 An outline of the steps: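 Quantitative high-throughput format: overnight-seeded HCT-116 cells got compounds for 2 hr at 37C; HDAC-Glo I/II reagent added, 30 min RT, luminescence measured.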
Assay [19] is described as follows: A CellTox Green Cytotoxicity Assay to monitor cytotoxicity in HEK293 cells - 8 hour (AID 1224884). Further: nearly all actives have a fitted effect of over 35% in size. An outline of the steps:
as §1

Unmarked numbers belong to inactive results. Results filed as inconclusive are left out. Activity calls are given as the source filed them. Unless noted, the call rests on the fitted dose curve; in most records, active means well fitted curve in the direction sought with a large enough effect in the repeat runs; inconclusive means weak or mixed curves; inactive means no such curve, though single readings can be large; an effect the other way counts as inactive or inconclusive.

Estrogen receptor (Homo sapiens), sequence (P03372 whole entry, looked up): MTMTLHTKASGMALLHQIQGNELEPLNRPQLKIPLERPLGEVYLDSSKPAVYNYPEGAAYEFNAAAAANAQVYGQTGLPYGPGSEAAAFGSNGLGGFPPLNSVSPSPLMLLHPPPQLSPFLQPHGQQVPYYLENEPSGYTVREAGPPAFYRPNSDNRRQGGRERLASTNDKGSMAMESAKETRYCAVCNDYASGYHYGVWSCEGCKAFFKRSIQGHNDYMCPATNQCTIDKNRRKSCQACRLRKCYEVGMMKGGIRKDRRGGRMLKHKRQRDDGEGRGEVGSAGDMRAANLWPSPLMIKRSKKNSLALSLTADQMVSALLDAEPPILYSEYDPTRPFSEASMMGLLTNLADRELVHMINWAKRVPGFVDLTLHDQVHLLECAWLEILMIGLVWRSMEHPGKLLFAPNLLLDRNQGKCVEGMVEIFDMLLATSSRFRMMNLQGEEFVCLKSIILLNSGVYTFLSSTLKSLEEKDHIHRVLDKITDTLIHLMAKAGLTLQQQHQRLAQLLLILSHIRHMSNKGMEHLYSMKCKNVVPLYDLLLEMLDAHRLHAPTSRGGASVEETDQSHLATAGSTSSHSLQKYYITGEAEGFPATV

With `CCOc1cc(OCC)c(C(=O)CCC(=O)O)cc1OCC`, the Potency entry in [1], in [2], in assay [3], in assay [4], in assay [5] and in assay [6] was “inactive” throughout. In addition, the Potency result in assay [7], in [8], in [9], in assay [10], in [11] and in assay [12] was “inactive” throughout. In addition, the Potency entry in [14] and in [15] was “inactive” in each case. Further, the compound was called inactive in assay [13] and in assay [16].
As for `CN1CCC[C@@H]1c1cccnc1`, the Potency entry in assay [1], in [2], in assay [3], in assay [4], in assay [5] and in assay [17] was “inactive” each time. In addition, the Potency result in assay [7], in assay [9], in [10], in assay [12], in assay [18] and in assay [14] was “inactive” in each case. For the same compound, in assay [15], the Potency entry is “inactive”. In addition, the result in assay [13] and in [16] was inactive.
For `O=S1(=O)N=C(O)c2ccccc21`, the Potency entry in [1], in [2], in [19], in assay [4], in [5] and in assay [6] was “inactive” each time. The Potency entry in [17], in [7], in [8], in [9], in [10] and in assay [18] was “inactive” each time. The Potency entry in assay [14] and in assay [15] was “inactive” in each case. Also, the compound was called inactive in assay [13] and in assay [16].
Take `O=C(O)Cc1sc(-c2ccccc2)nc1-c1ccc(Cl)cc1`: the Potency entry in [1], in assay [2], in assay [3], in assay [4], in assay [5] and in assay [17] was “inactive” each time. The Potency entry in [7], in [8], in assay [9], in assay [10], in [11] and in assay [12] was “inactive” throughout. In addition, the Potency result in assay [14] and in assay [15] was “inactive” each time. The result in assay [13] and in [16] was inactive.
On to `CC(C)(C)C1CCCCC1O` (stereo not given), for which the Potency result in assay [1], in [2], in assay [19], in [4], in assay [5] and in [6] was “inactive” each time. In addition, the Potency result in assay [17], in assay [7], in assay [8], in assay [9], in [10] and in assay [11] was “inactive” throughout. For the same compound, the Potency result in assay [18], in assay [14] and in [15] was “inactive” throughout. Further, the outcome in assay [16] was inactive.
As for `O=C1CCCCCO1`, the Potency result in [1], in assay [2], in assay [3], in assay [4], in [5] and in [6] was “inactive” in each case. Besides, the Potency entry in assay [17], in assay [7], in [9], in assay [10], in assay [11] and in assay [18] was “inactive” throughout. The Potency result in assay [14] and in [15] was “inactive” each time. The outcome in assay [13] and in assay [16] was inactive.
As for `CN1CCC(=C2c3ccccc3CCc3sccc32)CC1`, the Potency entry in assay [1], in assay [2], in assay [4], in [5], in assay [6] and in assay [17] was “inactive” throughout. Besides, the Potency result in assay [7], in assay [8], in assay [9], in assay [10], in [18] and in assay [14] was “inactive” in each case. In addition, in assay [15], the Potency result is “inactive”. The Potency in assay [3] was 23.9 µM (active). Further, the call in assay [13] and in [16] was inactive.
For the compound `CCCCCCCCCCCCCCCC(=O)OC/C=C(C)/C=C/C=C(C)/C=C/C1=C(C)CCCC1(C)C`, the Potency entry in [1], in assay [2], in assay [3], in [4], in assay [5] and in assay [17] was “inactive” throughout. Besides, the Potency entry in assay [7], in assay [8], in assay [9], in assay [10], in assay [18] and in assay [14] was “inactive” in each case. Further, the Potency entry in [15] was “inactive”. Further, the compound was classed as inactive in assay [16].
